# Screens: PubChem, National Center for Advancing Translational Sciences (NCATS)
# VACV Venus inh – inhibitors of vaccinia virus (Venus reporter); Vaccinia virus Venus reporter expression, fluorescence; Potency, µM (doses to about 36.5 µM), for inactives: at the top dose activity change, negative = inhibition, most hits filed as inhibitors; 330,000 tested, 0.46% active; calls by dose curve; tested in A549 cells; further: on the % scale 0 is the no-effect control and ±100 the full control effect; nearly all actives have a fitted effect of over 30% in size
# Pf growth 96h – P. falciparum growth inhibition at 96 hours | P. falciparum luciferase reporter growth, 96 h | Potency, µM (top dose mostly 28.7 µM), without a hit: at the highest dose activity change, negative = inhibition, most hits filed as inhibitors | 320,000 tested, 6.9% active; further: on the % scale 0 is the no-effect control and ±100 the full control effect
#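 Plates of compound plus infected erythrocytes (2% hematocrit, 0.05% parasitemia final) incubate 96 hours, 37 C, 5% CO2. Detection reagent added; reduced luminescence from the parasites' luciferase reporter flags inhibition.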
# NS1 function inh – blocks influenza NS1 protein function; Potency, µM (top dose mostly 46.1 µM), for the others: at the highest dose activity, positive = more growth; 270,000 tested, 0.4% active; AID 2326; calls by dose curve; further: actives are rising curves; nearly all actives have a fitted effect of over 50% in size
#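 OD600 was taken as the measure of yeast growth restored by compound in an NS1-expressing S. cerevisiae strain. Cells had been washed out of glucose medium and diluted 1:100 into galactose -URA medium, pH 6.0.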
# HCV inhibitor – blocks hepatitis C virus | Huh7.5.1 HCVcc-Cre infection, luciferase reporter, 44 h | Potency, µM (doses to about 41.8 µM), inactives show at the highest dose activity change, negative = inhibition, usual class: inhibitors | 340,000 tested, 3.4% active; further: on the % scale 0 is the no-effect control and ±100 the full control effect
#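 Cells seeded at 1,000/well and cultured 4 h, then compounds added followed by HCVcc-Cre virus (~0.5 moi). After 44 h further culture, luciferase substrate was added, plates held 15 min at room temperature, and luminescence read for 15 sec.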
# Pf growth 48h – P. falciparum growth inhibition at 48 hours (one generation); P. falciparum luciferase growth in erythrocytes, 48 h; Potency, µM (series often up to 28.7 µM), without a hit: top-dose activity change, negative = inhibition, usual class: inhibitors; 310,000 tested, 5.9% active; further: on the % scale 0 is the no-effect control and ±100 the full control effect
#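 Erythrocytes infected with P. falciparum carrying an integrated firefly luciferase reporter (2% hematocrit, 0.1% parasitemia final) were exposed to compounds in RPMI 1640 with 0.5% Albumax at 37 C, 5% CO2. Growth inhibition was scored as reduced luminescence.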
# Vaccinia mCherry – vaccinia inhibition (mCherry reporter) | Vaccinia virus mCherry reporter infection, fluorescence | Potency, µM (doses to about 36.5 µM), inactives show at the highest dose activity change, negative = inhibition, hits mostly inhibitors | 310,000 tested, 0.63% active | AID 720579; calls by dose curve; tested in A549 cells; further: on the % scale 0 is the no-effect control and ±100 the full control effect; nearly all actives have a fitted effect of over 35% in size
# Numbers without * were called inactive; i = inactive; ? = inconclusive; · = no result shown; ! = not active in a repeat; [ ] = another dose, or the depositor's remark. In the library only some 11% were active in any assay of this set; here they are far more common. Unless noted, the call rests on the fitted dose curve; in most records, active means well fitted inhibition curve with a large enough effect; inconclusive means small, poorly fitted or top-dose-only effect, or another doubt; inactive means no such curve, though single readings can be large or run the other way. Potency means the concentration at half of the fitted maximal effect.
SMILES,VACV Venus inh,Pf growth 96h,NS1 function inh,HCV inhibitor,Pf growth 48h,Vaccinia mCherry
CCCc1cc(=O)oc2cc(OCc3cccc(OC)c3)c(Cl)cc12,-7%,-15%,0%,-12%,44%,i
COCCNC(=S)N1CCc2cc(OC)c(OC)cc2C1COc1cc(C)cc(C)c1 (stereo not given),-28%,?,7%,?,12µM*,i
CCN(CC)c1nc(C#N)cc(-c2ccc(OC)cc2)n1,?,7.4µM*,-6%,7.1µM*,13µM*,·
Cc1cc(C)c2c(CN3CCOCC3)cc(=O)oc2c1C,-15%,?,-11%,-9%,-12%,i
CCOC(=O)c1c(NC(=O)CSc2nnc3c(n2)[nH]c2ccc(F)cc23)sc(C(C)=O)c1C,·,?,17%,?,?,·
Clc1ccc(CNCC2CCCO2)c(Cl)c1 (stereo not given),·,·,·,-4%,·,·
CS(=O)(=O)c1ncc(Cl)c(C(=O)Nc2ccc3ccccc3c2)n1,?,6%,-61%,11µM*,1%,10µM*
COc1ccc(-c2nc(-c3ccccc3)c(-c3cc([N+](=O)[O-])ccc3C)[nH]2)cc1O,?,?,21%,?,5.2µM*,·
COc1ccc2cc(C(=O)N3CCN(Cc4ccc5c(c4)OCO5)CC3)[nH]c2c1,-21%,13µM*,16%,10µM*,10%,i
COc1ccc(COn2nnc3ccc(S(=O)(=O)N4CCOCC4)cc32)cc1F,?,?,·,10µM*,?,?
Cc1cc(C)cc(NC(=O)NCc2c(-n3cccc3)sc3c2CCCC3)c1,-1%,·,·,·,·,-11%
C[C@@H](N)C(=O)O,·,19%,·,·,17µM*,·
O=C1N[C@@H](Cc2ccccc2)COC(=O)[C@@H](Cc2ccc(F)cc2)CC/C=C/C[C@H]1CC(=O)N(CCO)Cc1ccccc1,11µM*,·,·,?,·,?
COc1cccc(NC(=S)N(CCCN2CCOCC2)C(C)c2cc3cccc(OC)c3o2)c1 (stereo not given),·,2.1µM*,·,-6%,?,·
COC(=O)c1cccc(NC(=O)/C(=C\c2ccccc2)NC(=O)c2ccccc2Cl)c1,-2%,?,1%,-19%,-8%,i
O=C(O)c1ccc(/C=N/NC(=O)c2cc3ccccc3cc2O)cc1,-10%,·,·,-8%,·,i
O=C(CCc1nnc(Cc2ccc(-c3ccccc3)cc2)o1)N1CCCC1,-9%,9.3µM*,-1%,?,?,-9%
O=C(c1cccc(F)c1)N1CCC(c2nc3ccccc3s2)CC1,·,4.1µM*,·,?,-12%,·
COc1ccc(CCNC2CC(=O)N(CCc3ccccc3)C2=O)cc1OC (stereo not given),-15%,19%,-3%,5%,·,-19%
CCOC(=O)N1CCN(C(=O)CSc2nnc(CNC(=O)c3ccccc3F)o2)CC1,-4%,-13%,-1%,9%,2%,0%
CC(=O)c1c2c3c(c(Br)ccc3n(C)c1=O)C(=O)c1ccccc1-2,5%,18%,-1%,-6%,-10%,i
Cc1cc(C(=O)NC2CC(C)(C)Cc3c2cnn3-c2cccc(F)c2)n(C)n1 (stereo not given),-11%,9.3µM*,-4%,?,?,-5%
Cc1cccnc1NC(=O)c1ccc([N+](=O)[O-])o1,-10%,?,-8%,5%,?,-26%
COc1ccc(C)cc1Nc1n[n+](-c2ccccc2)c(-c2cc(OC)c(OC)cc2Br)s1,?,9.3µM*,9%,-28%,?,-21%
CC(C)CC(N)c1csc(Nc2ccc(C(=O)N(C)Cc3ccccc3)cn2)n1 (stereo not given),-17%,·,·,·,·,-28%
SMILES,VACV Venus inh,Pf growth 96h,NS1 function inh,HCV inhibitor,Pf growth 48h,Vaccinia mCherry
CCOC(=O)c1c(NC(=O)/C=C/c2ccc(OCC)cc2)sc2c1CCC2,-3%,·,·,·,·,-12%
Cc1ccc(-c2nnc(Sc3nc4ccccc4o3)c3ccccc23)cc1,10µM*,4%,·,?,12µM*,10µM*
O=C(NCCCc1ccccc1)c1ccccc1,-20%,9.3µM*,-11%,12%,30%,·
Cc1ccc(-c2nc3c(=O)n(-c4ccccc4)c4c(c(=O)n(C)c(=O)n4C)c3o2)cc1,-9%,?,2%,-18%,?,-24%
O=C(/C=C/NNC(=O)c1cccc(Br)c1)c1cccc(Br)c1,-13%,·,-61%,?,9.3µM*,i
Cc1ccc(O)c(C(=O)c2cnc3c(c2)CN(C)C(=O)N3)c1,·,·,10%,?,?,·
CNc1cnc(-c2ccccc2OC)cn1,-11%,·,·,·,·,-13%
Cc1[nH]c2ccccc2c1/C=N/NC(N)=S,?,?,-1%,-11%,30%,?
Cc1ccc(-n2cc(CN3CCN(C(=O)c4ncn[nH]4)CC3)c(-c3ccc(F)cc3)n2)cc1,·,15µM*,1%,?,12µM*,·
COc1ccccc1N1CCN(C(=O)c2ccc3nc(-c4ccco4)c(-c4ccco4)nc3c2)CC1,?,·,14µM*,11µM*!,?,11µM*
N[C@@H](CSC(=O)c1ccccc1)C(=O)O,·,·,-7%,·,·,·
COc1ccc(-c2cc(C(F)(F)F)nc(S(=O)(=O)CCCC(=O)Nc3cccc(O)c3)n2)cc1OC,-16%,-4%,·,11µM*,?,?
Cc1[nH]n2c(=O)cc(C(C)C)nc2c1-c1ccccc1,-20%,-12%,-13%,-23%,-1%,-7%
CCOC(=O)CN(C#N)c1nc(N(C)C)nc(N(C)C)n1,-12%,0%,·,-16%,-15%,-7%
Cn1cccc1C(=O)OCC(=O)c1cc2ccccc2o1,·,68%,-26%,11%,79%,·
CC1(C)Cc2c(c(-c3ccccc3)nc3sc4c(=O)[nH]c(=S)[nH]c4c23)CO1,-3%,15%,-1%,1%,-7%,i
Cc1ccc(C(=O)N/C(=C\c2ccc(-c3ccccc3[N+](=O)[O-])o2)C(=O)NCCCN(C)C)cc1,10%,5.2µM*,-5%,-18%,2.6µM*,-14%
COc1cccc2sc(Nc3nnc(-c4ccc(F)cc4)o3)nc12,?,1.9µM*,-31%,?,12µM*,?
CS(=O)(=O)N(CC(=O)N1CCCC1)c1ccc(Cl)cc1,-12%,?,0%,16%,5%,-11%
CCN(CC)CCN(C(=O)c1ccc(C(=O)c2ccccc2)cc1)c1nc2cc3c(cc2s1)OCO3,-6%,4%,-51%,-9%,-4%,?
Fc1cccc(Cc2noc(CN3CCCCC3c3ccccn3)n2)c1 (stereo not given),0%,8.3µM*,4%,11%,-24%,-12%
CSc1c(CC(=O)NCCCO)n(Cc2ccccc2)c2ccccc12,·,9.3µM*,-6%,12%,-14%,·
